# “And” between values parts separate entries of the source, which are not always exact repeats. Identical values can stand only once. Out of some 220,000 compounds screened, about 910 (0.41%) were called active. This is one part of a sample in which actives are shown more often than they occur.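 How the source made its calls: active means primary inhibition above the hit cutoff, then over 50% inhibition at one or more dose response concentrations (cut at about 23% in these data, passing the limit was not always enough); inconclusive means conflicting primary data, or primary hits not chosen for dose response; inactive means low primary inhibition, or under 50% at every dose.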 Entries with a potency or affinity are not part of this list. Some structures have more than one record in an assay (separate samples or runs), and their calls can disagree.
# Target: Aminopeptidase N (Plasmodium falciparum (isolate 3D7)) (UniProt O96935)
# Assay: P. falciparum M1AAP inhibitors, biochemical, fluorogenic H-Leu-NHMec substrate, 1536-well (AID 1445);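 further: plate controls were DMSO full reaction for no effect and no enzyme background for full effect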
# Conditions: recombinant M1AAP, H-Leu-NHMec fluorogenic kinetic assay; at 30 µM, stronger effect = higher value unless noted
# Chain of Aminopeptidase N (Plasmodium falciparum (isolate 3D7)) (O96935 whole entry, looked up): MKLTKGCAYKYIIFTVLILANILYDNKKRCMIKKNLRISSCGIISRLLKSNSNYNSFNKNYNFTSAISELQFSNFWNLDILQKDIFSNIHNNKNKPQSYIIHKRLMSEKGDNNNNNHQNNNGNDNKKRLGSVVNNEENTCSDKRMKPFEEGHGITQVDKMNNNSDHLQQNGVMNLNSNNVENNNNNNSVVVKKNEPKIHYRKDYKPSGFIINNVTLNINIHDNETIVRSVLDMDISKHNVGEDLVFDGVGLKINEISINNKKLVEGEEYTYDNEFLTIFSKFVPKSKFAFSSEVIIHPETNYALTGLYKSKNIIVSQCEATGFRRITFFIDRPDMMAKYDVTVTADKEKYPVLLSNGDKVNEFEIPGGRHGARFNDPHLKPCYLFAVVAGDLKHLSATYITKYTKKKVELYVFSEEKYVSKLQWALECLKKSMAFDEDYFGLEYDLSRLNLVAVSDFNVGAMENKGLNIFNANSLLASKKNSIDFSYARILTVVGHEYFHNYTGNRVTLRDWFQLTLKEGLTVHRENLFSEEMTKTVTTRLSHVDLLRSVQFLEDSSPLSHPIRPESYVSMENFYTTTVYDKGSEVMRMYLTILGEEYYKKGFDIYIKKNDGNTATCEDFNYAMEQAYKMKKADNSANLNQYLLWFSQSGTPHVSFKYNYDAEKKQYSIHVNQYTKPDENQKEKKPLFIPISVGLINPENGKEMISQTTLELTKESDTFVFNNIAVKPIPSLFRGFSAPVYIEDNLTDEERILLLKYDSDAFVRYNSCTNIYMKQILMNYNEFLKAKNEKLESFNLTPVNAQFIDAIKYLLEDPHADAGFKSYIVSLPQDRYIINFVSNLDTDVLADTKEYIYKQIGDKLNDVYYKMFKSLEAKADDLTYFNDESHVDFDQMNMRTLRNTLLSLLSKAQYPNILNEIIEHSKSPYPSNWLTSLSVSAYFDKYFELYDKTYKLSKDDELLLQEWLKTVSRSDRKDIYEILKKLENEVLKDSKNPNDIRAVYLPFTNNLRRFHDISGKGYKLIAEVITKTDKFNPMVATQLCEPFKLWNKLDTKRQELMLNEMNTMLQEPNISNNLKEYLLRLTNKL
row,SMILES,inhibition
1,COc1ccccc1NS(=O)(=O)c1ccc(Cl)c(NC(=S)NC(=O)C2CCCC2)c1,6.44% (inactive)
2,CCOc1ccc(NC(=O)c2ccccc2OC)cc1,5.95% (inactive)
3,O=S(=O)(Nc1ccc(O)c(Sc2nc3ccccc3s2)c1)c1ccc(Cl)cc1,0.11% (inactive)
4,COc1cccc(N2C(=O)CC(N3CCN(CCN=CC4=C(O)CC(C)(C)CC4=O)CC3)C2=O)c1 (configuration not stated),5.88% (inactive)
5,CC(=O)C(C)Oc1ccc2c3c(c(=O)oc2c1)CCCC3 (configuration not stated),1.79% (inactive)
6,Cc1ccc(C)c(N2CCN(C(=O)c3ccc(CSc4nc5ccncc5[nH]4)cc3)CC2)c1,-6.94% (inactive)
7,Cc1cccc(C)c1NS(=O)(=O)c1ccc(OCCNS(C)(=O)=O)cc1,-0.18% (inactive)
8,COC(=O)c1cc2c(ccn2-c2ccc(F)cc2)n1CC(=O)OC(C)C,1.89% (inactive)
9,COc1ccc(/C=N/N2C(=O)CSC2=S)cc1,10.4% (inactive)
10,CCOC(=O)c1c(-c2ccc(OC)cc2)csc1NC(=O)CSc1ccccc1,9.31% (inactive)
11,CCOC(=O)Cc1nnc(NC(=O)CSc2nnc3c4ccccc4n(C)c3n2)s1,14% (inactive)
12,C=CCOc1c2ccc(C(=O)NCc3ccc(OC)cc3)cc2nn1C,15.3% (inactive)
13,Cc1cccc(N2C(=O)CC(N3CCC(c4nc5ccccc5[nH]4)CC3)C2=O)c1 (configuration not stated),3.73% (inactive)
14,COCc1c(C(=O)OC)nnn1-c1ccccc1,-5.18% (inactive)
15,CCOC(=O)c1coc(CNC(=O)c2c(C)oc3c2CCCC3)c1,4.14% (inactive)
16,Cc1ccc(N(C(=O)C2CCC(=O)N2)C2(C(=O)NC3CCCCC3)CCCCC2)cc1 (configuration not stated),3.72% (inactive)
17,CC(/C=C1\SC(=S)N(NC(=O)c2ccc(C)cc2)C1=O)=C\c1ccccc1,5.4% (inactive)
18,O=C(c1ccc(-c2ccccc2)cc1)C1CCCN(C(=O)Cn2cncn2)C1 (configuration not stated),8.56% (inactive)
19,CC(=O)NN1C(=O)/C(=C\c2ccccc2)SC1=S,12.8% (inactive)
20,COc1ccccc1-c1ccc(SCC(=O)NCCc2ccccc2)nn1,10.8% (inactive)
21,COc1ccc(OC)c2sc(NC(=O)c3ccc(S(=O)(=O)N4CCOCC4)cc3)nc12,-1.73% (inactive)

row,SMILES,inhibition
1,O=C(NNC(=S)Nc1ccc(F)cc1)C1[C@H]2CCCC[C@@H]12 (some centres not stated),-16.1% (inactive)
2,Cc1ccc(S(=O)(=O)N(Cc2cc3cc4c(cc3[nH]c2=O)OCCO4)CC2CCCO2)cc1 (configuration not stated),8.8% (inactive)
3,Cc1oc(C(=O)O)cc1COc1ccc2c3c(c(=O)oc2c1)CCC3,5.26% (inactive)
4,O=C(C(=O)N1CCCc2ccccc21)c1cn(CC(=O)N2CCOCC2)c2ccccc12,1.02% (inactive)
5,CCO[C@H]1OC(C(=O)N2CCOCC2)=C[C@@H](c2ccc(Br)cc2)[C@@H]1CCCO,-2.33% (inactive)
6,Cc1ccc(-c2cc(N)n(Cc3ccc(Cl)cc3)n2)cc1,12.9% (inactive)
7,Cn1cc(CNC(=O)C2c3ccccc3Oc3ccccc32)cn1,13.7% (inactive)
8,Cc1cccc2cc(C#N)c(SCC#N)nc12,4.01% (inactive)
9,Cc1c(N2C(=O)/C(=C\c3ccccc3O)SC2=S)c(=O)n(-c2ccccc2)n1C,13% (inactive)
10,COc1cccc(N2CC(O)Cn3c2nc2c3c(=O)n(CCCc3ccccc3)c(=O)n2C)c1 (configuration not stated),2.82% (inactive)
11,COC(=O)CNC(=O)C(C)NC(=O)OCc1ccccc1 (configuration not stated),3.83% (inactive)
12,C=CCc1c(O)c(CC)cc2c(C)cc(=O)oc12,10.9% (inactive)
13,O=C(Nc1ccc(O)cc1)c1ccc2c(c1)C(=O)N(Cc1ccco1)C2=O,3.19% (inactive)
14,Cc1cc(C)nc(NC(=O)/C=C/c2ccc3c(c2)OCO3)c1,4.5% (inactive)
15,Cn1c(=O)n(C)c2cc(NS(=O)(=O)c3cccs3)ccc21,5.68% (inactive)
16,CCOc1ccc(N2C(=O)C(=O)/C(=C(/O)c3ccccc3)C2c2ccccc2[N+](=O)[O-])cc1 (configuration not stated),5.86% (inactive)
17,CCN(CC)CC(=O)Nc1cccc2c1C(=O)c1ccccc1C2=O,5.73% (inactive)
18,CCCN1C(=O)/C(=C/c2ccco2)SC1=Nc1ccc(OC)cc1,8.83% (inactive)
19,Cc1nn(-c2ccccc2)c(C)c1/C=N/NC(=O)c1cc(C23CC4CC(CC(C4)C2)C3)[nH]n1,8.14% (inactive)
20,CC(=O)NC(=S)Nc1ccc([N+](=O)[O-])cc1C,3.35% (inactive)
21,CC(=O)N1N=C(c2ccc(C)cc2)CC1c1ccco1 (configuration not stated),6.1% (inactive)

row,SMILES,inhibition
1,CC(C)(C)c1ccc(SCCc2ccccn2)cc1,0.53% (inactive)
2,CCCn1c2c(c(O)c(C(=O)Nc3ncccc3O)c1=O)CCCC2,25.1% (active)
3,Cc1c2cc(O)c(=O)cc-2oc2cc(O)c(O)cc12,24.7% (active) and 6.57% (inactive)
4,Cc1onc(-c2ccccc2Cl)c1C(=O)Nc1ccc(-c2cn3cccnc3n2)cc1,3.1% (inactive)
5,CC1=C(C#N)C(=O)NC(=O)/C1=C\c1ccc(-c2ccc(C)cc2[N+](=O)[O-])o1,20.8% (inactive)
6,COc1ccc([N+](=O)[O-])cc1NS(=O)(=O)c1ccccc1,6.84% (inactive)
7,NC(=O)CSc1nnc(-c2cccnc2)n1Cc1ccccc1,-0.97% (inactive)
8,CCOc1cc(N2CCOCC2)c(OCC)cc1NC(=O)c1ccc(S(C)(=O)=O)cc1,9.02% (inactive)
9,Cc1cc(C)n(-c2cc(-n3nc(C)cc3C)ncn2)n1,7.79% (inactive)
10,Cc1ccc(S(=O)(=O)Nc2nc3n(n2)C(c2ccc(Cl)cc2)CC(=O)N3)cc1 (configuration not stated),4.26% (inactive)
11,CCOC(=O)CNC(=O)Cc1ccc(OC)cc1,-3.67% (inactive)
12,O=C(c1cccs1)c1ccc(-c2cccs2)s1,15.2% (inactive)
13,Cc1ccc(NC(=O)COC(=O)CNC(=O)c2ccc(C)s2)cc1,5.25% (inactive)
14,O=C(COC(=O)CCOc1ccccc1)NCc1ccco1,12.3% (inactive)
15,CN(C)CCCNC(=S)Nc1ccc(Br)cc1,-1.23% (inactive)
16,CCc1ccc(S(=O)(=O)Nc2ccc(-c3nc4cccnc4s3)cc2)s1,27.2% (active)
17,CC(C)CC(C(=O)NC(=O)NCc1ccccc1)N1C(=O)c2ccccc2C1=O (configuration not stated),7.55% (inactive)
18,O=C(O)C(Cc1ccccc1)N1C(=O)/C(=C/c2cccs2)SC1=S (configuration not stated),11.1% (inactive)
19,O=C(Nc1ccc(C(=O)NN2C(=O)c3ccccc3C2=O)cc1)c1ccccc1,8.25% (inactive)
20,Cn1c(=O)c2nc(Cl)c(-c3ccccc3)nc2n(C)c1=O,4.55% (inactive)

# — PubChem BioAssay AID1445 (SRMLSC, 2008)
